Structures are written as SMILES. Calls of active or inactive are those of the source.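 The calls were made as follows, unless noted: active = NADPH fluorescence slope more negative than the mean of all samples by about 3 SD, 99.7% confidence; inactive = the rest.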

Experimental findings from PubChem BioAssay are described below.

The target of assay [1] is Voltage-gated potassium channel subunit beta-2 (Rattus norvegicus) (UniProt P62483). Put plainly: KvBeta enzyme negative modulators, primary screen, biochemical, NADPH fluorescence (AID 622;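 active = fluorescence slope higher than the sample average by over 3 SD, cut at about -0.22 in these data, passing the limit was not always enough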;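 also: slope of raw intensity against log time taken from 70 to 1610 s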). Particulars: recombinant KvBeta, 4-cyanobenzaldehyde reduction, at 10 µM, stronger effect = higher value.
For assay [2] the target is unchanged. As to the kind of experiment: KvBeta positive modulators, primary screen, biochemical, NADPH fluorescence (AID 623).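 Also: fluorescence intensity change per second fitted from 20 to 320 s.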 Particulars: Recombinant KvBeta, NADPH fluorescence decrease slope, 10 min; at 10 µM; stronger effect = lower value.
For assay [3], the target named is Alpha-2C adrenergic receptor (Homo sapiens) (UniProt P18825). As to the kind of experiment: modulators of alpha2C/GIRK thallium flux, primary screen, cell-based, HEK293 alpha2C/GIRK1/2 (AID 624;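 active = fluorescence slope after compound addition differing from the mean of all screened samples at 99.7% confidence, in either direction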;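 also: slope of fluorescence ratio to pre-addition baseline per second over 15 to 24 s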). Particulars: thallium flux BTC fluorescence, at 10 µM, actives lie on both sides.
The nature of assay [4]: inhibitors of larval lipid processing in zebrafish, primary screen, whole organism, PED6 fluorescence, gall bladder and intestine (AID 686;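 active = a full or partial loss of lipid-probe fluorescence in the fish gall bladder, intestine or both, judged by eye; inactive = no fluorescence loss, or compound toxic to the fish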;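 also: larvae 5 to 7 days old with five fish per well; signal comes from phospholipase A2 cleavage of quenched PED6 carried via bile; overnight exposure to compound and PED6 before scoring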). The following applies: Zebrafish larvae PED6 lipid processing, fluorescence scoring; screened at 20 µM (by protocol).
Assay [5] is described as follows: inhibitors of Sendai virus-induced IRF3 signaling, primary screen, TLR/RLR signaling modifier project, cell-based, Sendai virus stimulus, luciferase, 10K MLSCN set (AID 602276;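 active = inhibition at or above 50% at 10 µM; inactive = inhibition below 50%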;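 also: firefly luciferase from ISG56 promoter only with Renilla not read in this screen; 0% = Sendai virus plus DMSO and 100% = medium plus DMSO without virus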). Particulars: HEK293 RL24 IRF3 luciferase reporter, at 10 µM, stronger effect = higher value.
A short description of assay [6]: inhibitors of poly I:C-induced TLR3 signaling, primary screen, cell-based, poly I:C stimulus, luciferase, 10K MLSCN set (AID 602277;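 active = inhibition of the reporter signal at or above 50%; inactive = inhibition below 50%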). The following applies: HEK293-TLR3 RL24 IRF3 luciferase reporter, at 10 µM, stronger effect = higher value.
Assay [7] has as its target Muscarinic acetylcholine receptor M4 (Homo sapiens) (UniProt P08173). As to the kind of experiment: compounds altering M4/GIRK thallium flux, either direction, primary screen, M4 allosteric agonist project, cell-based, HEK293 M4/GIRK, BTC-AM (AID 625;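 active = fluorescence slope after compound addition differing from the mean of all tested samples at 99.7% confidence, mostly higher but some lower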;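 also: thallium influx through GIRK channels coupled to M4 in HEK293 cells with BTC-AM dye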). Particulars: at 10 µM, actives lie on both sides.
A short description of assay [8]: inhibitors of mutant huntingtin aggregation, primary screen, imaging, exon1htt(103Q)mCFP cells, high-content imaging (AID 483;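 active = visual image review flags a hit and inhibition of aggregation exceeds 20%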;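 also: compound exposure lasted 3 days before fixation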;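 as to nuclei count: percent of the per-plate median nuclei count of sample wells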). The following applies: exon1htt(103Q)mCFP cell line, aggregate imaging, at 2 µM; inhibition of aggregation: stronger effect = higher value; nuclei count: measured here: cell count, toxicity.
Assay [9] can be described thus: inhibitors of E-selectin induction by TNFa, primary screen, imaging, HUVEC, immunofluorescence, MLSMR starter and 10KST1 sets (AID 487;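 active = visually confirmed hit in the image check and inhibition above 20%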;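 as to inhibition: signal is fraction of cell area covered by stained E-selectin grains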;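 as to nuclei count: 100% = median nuclei count of all wells on the same plate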). The following applies: HUVEC TNFalpha-induced E-selectin immunofluorescence imaging, at 2 µM; inhibition: stronger effect = higher value; nuclei count: measured here: cell number, toxicity.
Assay [10] in a line: DUSP6 inhibitors restoring Erk phosphorylation by chemical complementation, primary imaging in DUSP6-transfected HeLa (AID 609;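 active = compounds giving at least 50% inhibition in the cell-based MKP-3 phosphatase rescue imaging test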;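 as to inhibition: phospho-Erk level distribution per well compared with pooled transfected vehicle control wells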). The following applies: HeLa MKP-3 transfected, phospho-Erk imaging KS statistic, at 10 µM, cells stimulated with TPA for 15 min.
Assay [11] concerns the target Dual specificity protein phosphatase 6 (Homo sapiens) (UniProt Q16828). The assay is described as above. Particulars: HeLa MKP-3 transfected, phospho-Erk imaging KS statistic; at 10 µM; stronger effect = higher value; cells stimulated with TPA for 15 min.
Assay [12] is described as follows: inhibitors of Chlamydomonas gravitaxis, primary screen, whole organism, Chlamydomonas reinhardtii, WT vs cilia-less mutant, absorbance, 96-well (AID 463189;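 active = inhibition at or above 50% relative to wild type and mutant plate controls; inactive = inhibition below 50%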;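 also: 0% = wild type cc124 cells in DMSO and 100% = ciliumless bld1 mutant cells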). The following applies: OD600 absorbance, 2 days, at 10 µM, stronger effect = higher value.
The mark [13] stands for this setting: measured here: cell density z-score.
The mark [14] stands for this setting: measured here: nuclear c-Myc green intensity z-score.
[15] abbreviates: measured here: nuclear pErk red intensity z-score, stronger effect = higher value.

Voltage-gated potassium channel subunit beta-2 (Rattus norvegicus), sequence (P62483 whole entry, looked up): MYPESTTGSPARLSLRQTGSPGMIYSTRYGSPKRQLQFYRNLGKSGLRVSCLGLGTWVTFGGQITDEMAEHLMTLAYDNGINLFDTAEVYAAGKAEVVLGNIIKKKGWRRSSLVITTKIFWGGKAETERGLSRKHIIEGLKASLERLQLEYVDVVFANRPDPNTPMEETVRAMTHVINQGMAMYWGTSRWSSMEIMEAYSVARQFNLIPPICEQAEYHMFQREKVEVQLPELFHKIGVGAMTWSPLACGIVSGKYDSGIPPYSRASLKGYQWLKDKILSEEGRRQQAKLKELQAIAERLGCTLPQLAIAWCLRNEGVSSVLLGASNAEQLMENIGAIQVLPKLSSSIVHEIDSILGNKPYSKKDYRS
Alpha-2C adrenergic receptor (Homo sapiens), sequence (P18825 whole entry, looked up): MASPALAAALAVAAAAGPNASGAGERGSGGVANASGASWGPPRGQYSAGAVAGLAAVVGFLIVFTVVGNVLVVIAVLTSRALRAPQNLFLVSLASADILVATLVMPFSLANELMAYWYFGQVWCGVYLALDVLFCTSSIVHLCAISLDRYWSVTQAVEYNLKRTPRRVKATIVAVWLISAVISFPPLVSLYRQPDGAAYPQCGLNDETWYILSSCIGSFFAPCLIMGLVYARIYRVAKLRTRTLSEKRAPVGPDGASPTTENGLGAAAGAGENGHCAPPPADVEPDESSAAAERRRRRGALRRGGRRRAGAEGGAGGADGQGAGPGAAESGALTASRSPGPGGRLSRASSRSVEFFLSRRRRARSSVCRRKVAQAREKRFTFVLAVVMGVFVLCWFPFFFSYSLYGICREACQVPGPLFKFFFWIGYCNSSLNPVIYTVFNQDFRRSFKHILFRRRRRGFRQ
Muscarinic acetylcholine receptor M4 (Homo sapiens), sequence (P08173 whole entry, looked up): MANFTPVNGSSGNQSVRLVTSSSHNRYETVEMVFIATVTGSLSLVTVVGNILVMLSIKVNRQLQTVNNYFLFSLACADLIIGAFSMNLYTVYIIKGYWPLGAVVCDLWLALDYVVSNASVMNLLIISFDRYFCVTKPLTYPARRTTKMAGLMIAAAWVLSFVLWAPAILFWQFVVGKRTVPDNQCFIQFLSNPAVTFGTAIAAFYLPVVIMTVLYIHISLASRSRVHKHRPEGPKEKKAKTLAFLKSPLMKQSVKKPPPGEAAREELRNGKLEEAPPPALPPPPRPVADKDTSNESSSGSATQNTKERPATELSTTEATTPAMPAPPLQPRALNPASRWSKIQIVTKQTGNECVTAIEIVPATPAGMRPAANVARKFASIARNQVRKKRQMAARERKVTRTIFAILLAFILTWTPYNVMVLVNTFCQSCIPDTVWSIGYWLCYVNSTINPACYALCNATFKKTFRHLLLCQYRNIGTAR
Dual specificity protein phosphatase 6 (Homo sapiens), sequence (Q16828 whole entry, looked up): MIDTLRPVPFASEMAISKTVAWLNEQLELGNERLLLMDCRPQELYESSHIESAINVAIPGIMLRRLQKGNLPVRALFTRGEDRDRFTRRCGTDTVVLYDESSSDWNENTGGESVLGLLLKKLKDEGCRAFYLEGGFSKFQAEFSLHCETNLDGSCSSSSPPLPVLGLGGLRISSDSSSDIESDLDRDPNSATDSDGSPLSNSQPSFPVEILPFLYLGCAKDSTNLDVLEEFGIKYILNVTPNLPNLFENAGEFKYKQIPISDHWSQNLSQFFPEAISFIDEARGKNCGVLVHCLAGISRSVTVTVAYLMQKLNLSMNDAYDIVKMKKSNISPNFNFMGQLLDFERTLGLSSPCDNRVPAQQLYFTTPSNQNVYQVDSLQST

On to `O=C(C1CCN(S(=O)(=O)c2cnc[nH]2)CC1)N1CCN(c2ncccn2)CC1`, for which, in [1], the fluorescence slope is -0.353 (inactive). Moreover, in assay [2], the NADPH fluorescence slope is -7e-05 (inactive). In addition, the slope in [3] was 0.00534 (inactive). Further, the outcome in [4] was inactive. For the same compound, the inhibition is -35.5% (inactive) in [5] and 88.9% (active) in assay [6].
For `Cc1ccc2oc(=O)c3cnn(CC(=O)N4CCCc5ccccc54)c3c2c1`, in assay [1], the fluorescence slope was -0.49 (inactive). Further, the NADPH fluorescence slope in [2] is 1.1e-05 (inactive). Besides, the slope in assay [3] is 0.00798 (inactive). Also, the results for the inhibition in assay [5] and in [6] were 29.3% (inactive) and 19.2% (inactive), respectively.
For `Cc1ccccc1-c1nc(CS(=O)(=O)CC(=O)N(C)C2CCCCC2)c(C)o1`, the fluorescence slope in [1] is -0.49 (inactive). In assay [2], the NADPH fluorescence slope is -3.4e-05 (inactive). In assay [3], the slope was 0.00717 (inactive). Besides, the inhibition in assay [5] is -5.9% (inactive); in [6], -32.7% (inactive).
Consider `Cn1c(=O)oc2cc(S(=O)(=O)NCCC(=O)N3CCc4ccccc4C3)ccc21`, for which, in assay [1], the fluorescence slope is -0.514 (inactive). Further, the NADPH fluorescence slope in assay [2] is -9.1e-05 (inactive). For the same compound, the slope in [3] is 0.00621 (inactive). Moreover, the inhibition in [5] is 13.9% (inactive); in assay [6] it was 18.7% (inactive).
Regarding `COc1ccc(OC)c(C2=NOC(C(=O)Nc3c(C)n(C)n(-c4ccccc4)c3=O)C2)c1` (stereo not drawn), the fluorescence slope in assay [1] is -0.546 (inactive). The NADPH fluorescence slope in [2] was -2.8e-05 (inactive). Further, the slope in assay [3] was 0.0073 (inactive). Further, the inhibition in [5] was -3.88% (inactive); in assay [6], 17.6% (inactive).
For the compound `CC(C)(C)C1CCc2onc(C(=O)Nc3cnn(Cc4ccc(F)cc4)c3)c2C1` (stereo not drawn), the fluorescence slope in assay [1] was -0.58 (inactive); in assay [7], 0.00687 (inactive). Besides, the NADPH fluorescence slope in assay [2] is 1.6e-05 (inactive). Besides, the results for the inhibition in assay [5] and in [6] were 12% (inactive) and 19.7% (inactive), respectively.
In the case of `CCOC(=O)C1CCCN(C(=O)c2cc3c(-c4cccc(OC)c4)nn(C)c3s2)C1` (stereo not drawn), the fluorescence slope in assay [1] is -0.355 (inactive). For the same compound, the NADPH fluorescence slope in [2] was -3.7e-05 (inactive). For the same compound, the slope in assay [3] is 0.00666 (inactive). The outcome in assay [4] was inactive. The inhibition in [5] is -33.2% (inactive); in assay [6], 39.4% (inactive).
Consider `Cc1cccc(-n2ccnc2SCC(=O)Nc2cc(C)on2)c1`, for which the fluorescence slope was -0.513 (inactive) in assay [1] and 0.00505 (inactive) in assay [7]. Also, the NADPH fluorescence slope in [2] was 3.9e-06 (inactive). The values for the inhibition in assay [5] and in assay [6] were -19% (inactive) and -43.2% (inactive), respectively.
Regarding `O=C(CN(Cc1ccco1)C(=O)CNS(=O)(=O)c1ccc(Cl)cc1)NCc1ccc(F)cc1`, in [8], the inhibition of aggregation was -10.4% (inactive). Besides, the nuclei count in assay [8] came to 97.5%; in assay [9], 159%. Also, the inhibition in assay [9] was -185% (inactive); in assay [5], 22.1% (inactive); in [6], 27.5% (inactive). Moreover, the fluorescence slope is -0.567 (inactive) in [1] and 0.00551 (inactive) in assay [7]. Also, the NADPH fluorescence slope in assay [2] was -6.4e-06 (inactive).
`Cc1cc(C)cc(-n2ccnc2SCC(=O)Nc2ccc3c(c2)OCCO3)c1`: the figures for the fluorescence slope in assay [1] and in assay [7] were -0.57 (inactive) and 0.00517 (inactive), respectively. In [2], the NADPH fluorescence slope is -3.9e-05 (inactive). The inhibition was 1.38% (inactive) in assay [5] and -4.03% (inactive) in [6].
On to `Cc1cc(C)n(C(=O)CNC(=O)c2cccs2)n1`, for which the inhibition in assay [9] was -109% (inactive); in assay [11], 7.48% (inactive); in [12] it was 16.6% (inactive). This compound gave a nuclei count in assay [9] of 182%. The z-score in assay [10] (setting [13]) was 0.591; in assay [10] (setting [14]), -1.67; in assay [10] (setting [15]), -0.663. The fluorescence slope in [1] is -0.404 (inactive); in assay [7] it was 0.00505 (inactive). Besides, the NADPH fluorescence slope in assay [2] was -3.1e-05 (inactive). Also, the compound was classed as inactive in assay [4].
Consider `CCCN1Cc2cccc(C(=O)NCc3cccs3)c2C1=O`, for which the fluorescence slope in assay [1] was -0.393 (inactive). Also, the NADPH fluorescence slope in [2] is -4e-05 (inactive). Also, the slope in assay [3] is 0.00508 (inactive). The outcome in assay [4] was inactive. In addition, the inhibition is 3.53% (inactive) in [5] and 2.96% (inactive) in [6].
Consider `CCCNCC(O)COc1ccccc1C(=O)CCc1ccccc1` (stereo not drawn), for which the inhibition in [9] was -137% (inactive); in [11], -4.44% (inactive); in assay [5], 9.47% (inactive); in [6] it was 42.6% (inactive). In [9], this compound returned a nuclei count of 129%. The z-score in [10] (setting [13]) is -0.576; in assay [10] (setting [14]), 0.234; in assay [10] (setting [15]), 0.603. Also, the fluorescence slope in [1] was -0.521 (inactive). Also, the NADPH fluorescence slope in assay [2] is -4.9e-05 (inactive). In assay [3], the slope is 0.00393 (inactive).
As to `O=C(NCCC1=CCCCC1)C1CCN(S(=O)(=O)c2cccc3cccnc23)CC1`, the fluorescence slope in [1] was -0.494 (inactive). Further, in [2], the NADPH fluorescence slope is 2.4e-05 (inactive). Moreover, the slope in assay [3] is 0.00594 (inactive). In addition, the inhibition in assay [5] is -7.21% (inactive); in [6], -9.62% (inactive).
`CCOC(=O)CNC(=O)C(Cc1ccccc1)NS(=O)(=O)c1ccc2c(c1)CCC(=O)N2` (stereo not drawn): the fluorescence slope was -0.438 (inactive) in assay [1] and 0.00524 (inactive) in [7]. Also, the NADPH fluorescence slope in assay [2] is -0.000333 (inactive). The inhibition in [5] is 0.424% (inactive); in assay [6], 15.6% (inactive).
On to `CC(C)CCNC(=O)NC(=O)CSc1nnc(COc2ccccc2Cl)o1`, for which the inhibition of aggregation in [8] was 13.9% (inactive). In addition, the nuclei count came out at 98.5% in assay [8] and 126% in [9]. Besides, the results for the inhibition in [9], in assay [5] and in assay [6] were -53.1% (inactive), 9.99% (inactive) and 21% (inactive), respectively. For the same compound, the fluorescence slope in assay [1] was -0.513 (inactive); in assay [7] it was 0.00525 (inactive). Moreover, the NADPH fluorescence slope in assay [2] was -7.7e-06 (inactive).
In the case of `O=C(Nc1cc(Cl)ccc1Cl)c1noc2c1CCCC2`, the fluorescence slope in [1] was -0.601 (inactive). Further, the NADPH fluorescence slope in [2] was -9e-06 (inactive). In assay [3], the slope is 0.00618 (inactive). The inhibition in assay [5] was -3.4% (inactive); in assay [6], 26.6% (inactive).
